Shown are actives, neighbours in structure and some others; about 0.44% of the full set was active somewhere.
EPAC1 antag: antagonists of human EPAC1 | AID 720709 | Potency, µM (series often up to 115 µM), for inactives: top-dose activity change, negative = inhibition, most hits filed as inhibitors | EPAC1 GEF assay, Rap1b-BODIPY-GDP exchange fluorescence | O95398 | 360,000 tested, 0.14% active;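 note: plate controls were vehicle for no effect and positive control for full effect; nearly all actives have a fitted effect of over 50% in size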
USP1 inh: blocks the human USP1/UAF1 deubiquitinase complex; recombinant USP1/UAF1, Ub-Rhodamine cleavage fluorescence; Potency, µM (doses to about 57.1 µM), for inactives: at the highest dose activity change, negative = inhibition, actives largely listed as inhibitors; 390,000 tested, 0.23% active; AID 743255; note: % is set by controls: 0 for no effect and ±100 for the full control effect; nearly all actives have a fitted effect of over 60% in size
Target sequence (O94782 whole entry, looked up): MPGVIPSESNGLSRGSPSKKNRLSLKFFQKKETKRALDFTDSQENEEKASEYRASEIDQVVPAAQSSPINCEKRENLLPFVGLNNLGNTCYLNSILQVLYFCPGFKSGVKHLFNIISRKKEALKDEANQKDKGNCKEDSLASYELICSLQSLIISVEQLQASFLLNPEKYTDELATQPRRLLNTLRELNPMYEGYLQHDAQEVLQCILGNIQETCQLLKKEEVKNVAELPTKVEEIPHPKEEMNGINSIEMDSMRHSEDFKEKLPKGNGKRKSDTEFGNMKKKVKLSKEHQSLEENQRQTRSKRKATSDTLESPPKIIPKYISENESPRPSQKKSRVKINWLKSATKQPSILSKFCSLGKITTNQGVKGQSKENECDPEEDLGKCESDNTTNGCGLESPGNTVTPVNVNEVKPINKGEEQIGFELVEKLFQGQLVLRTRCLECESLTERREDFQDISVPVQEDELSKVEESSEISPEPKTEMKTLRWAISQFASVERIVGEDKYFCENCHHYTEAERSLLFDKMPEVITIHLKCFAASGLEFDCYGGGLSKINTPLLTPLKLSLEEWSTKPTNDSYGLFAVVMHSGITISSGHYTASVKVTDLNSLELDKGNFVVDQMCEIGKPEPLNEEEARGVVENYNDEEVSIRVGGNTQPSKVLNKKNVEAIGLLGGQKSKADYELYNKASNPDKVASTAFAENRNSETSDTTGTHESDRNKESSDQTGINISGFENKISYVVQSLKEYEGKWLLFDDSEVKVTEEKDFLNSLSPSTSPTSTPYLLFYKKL
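In this screen, compounds sit with the deubiquitinase complex (1nM) for 15 min at room temperature before Ub-Rho is added at 150nM final. Fluorescence rise is then followed for 6 reads every 60 seconds.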
EPAC2 antag: antagonists of human EPAC2 | Q8WZA2 | EPAC2 GEF exchange of Rap1B-BODIPY-GDP, fluorescence | Potency, µM (top dose mostly 114 µM), for the others: top-dose activity, negative = inhibition, actives largely listed as inhibitors | 360,000 tested, 0.18% active; note: % is set by controls: 0 for no effect and ±100 for the full control effect; nearly all actives have a fitted effect of over 45% in size
EPAC1 agonist: agonists of human EPAC1; O95398; EPAC1 agonist qHTS, biochemical assay; response scale: 100% = response to 6.5 mM cAMP; Potency, µM (doses to about 154 µM), for the others: at the top dose activation, most hits filed as activators; 360,000 tested, 0.073% active; note: nearly all actives have a fitted effect of over 60% in size
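Compounds were pinned as a concentration titration into mixtures of EPAC1 (100 nM), BODIPY-GDP-loaded Rap1B (250 nM) and GDP (50 uM). After 5 min at room temperature, fluorescence was followed for 30 min; activity was scaled to 6.5 mM cAMP.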
EPAC2 agonist: EPAC2 (human) agonism; Q8WZA2; EPAC2 activation, biochemical qHTS; response scale: 100% = 6.5 mM cAMP response; Potency, µM (titrated, usually from 154 µM), for inactives: at the top dose activation, most hits filed as activators; 360,000 tested, 0.079% active; note: nearly all actives have a fitted effect of over 50% in size
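EPAC2 (100 nM) mixed with Rap1B loaded with BODIPY-GDP (250 nM) plus 50 uM unlabeled GDP; compounds pinned in, 5 min RT, then read every 5 min for 30 min (ex 480, em 540 nm). Normalized to cAMP control.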
Numbers without * were called inactive; i = inactive; ? = inconclusive; · = no result shown; [ ] = remark or other dose. Calls come from the whole dose curve; as a rule, active = well fitted curve in the direction sought with a large enough effect; inconclusive = small, poorly fitted or top-dose-only effect, or another doubt; inactive = no such curve, though single readings can be large; an effect the other way counts as inactive or inconclusive. Potency is the fitted concentration of half-maximal effect.

SMILES	EPAC1 antag	USP1 inh	EPAC2 antag	EPAC1 agonist	EPAC2 agonist
O=C1C=C(c2c(O)ccc3ccccc23)c2ccccc2C1=O	35.5µM*	28.2µM*	?	15.2%	28.5%
O=C(O)c1cc(N2N=C(C(F)(F)F)/C(=C/C=C/c3ccco3)C2=O)ccc1Cl	35.5µM*	28.2µM*	?	-0.5%	13.9%
CSc1nc(NCCN(C)C)c2sc3nc(-c4ccco4)c4c(c3c2n1)CCC4	-7.6%	-23.7%	10.7%	-7.9%	16.9%
COc1cc(Br)c(C(=O)c2nccc3cc(OC)c(OC)cc23)cc1OC	-5.4%	10µM*	-9.1%	9.0%	3.1%
O=C(O)CCCCCN1C(=O)/C(=C\c2cn(-c3ccccc3)nc2-c2cccs2)SC1=S	-15.9%	?	52.4%	14.9%	24.8%
CCOc1ccc(/C=C(\C#N)C(=O)Nc2cccnc2)cc1	10.1%	-20.0%	4.1%	-5.0%	-7.2%
Cc1cc(C)nc(NS(=O)(=O)c2ccc(NC(=O)CN3C(=O)S/C(=C\c4ccccc4)C3=O)cc2)n1	79.4µM*	?	-11.1%	5.5%	5.8%
O=c1cc2nc(-c3ccccc3)nc(SCc3cccc(Br)c3)n2[nH]1	·	-17.1%	·	·	·
COc1ccc(OC)c(/C=C2\SC(=S)N(NS(=O)(=O)c3ccc(C)cc3)C2=O)c1	56.2µM*	?	?	8.9%	8.6%
COc1ccc(-c2cc3ccccc3c(=O)o2)cc1	-9.8%	·	-6.1%	1.5%	14.7%
COc1cc(OC)cc(C(=O)Nc2cc(-c3nc4cccnc4s3)ccc2C)c1	·	8.9%	·	·	·
O=C(Cc1c(Cl)cccc1Cl)Nc1ccc(S(=O)(=O)Nc2ncccn2)cc1	7.7%	?	10µM*	10.2%	4.4%
Cc1ccc(/C=C2\SC(=S)N(NS(=O)(=O)c3ccc(C)cc3)C2=O)cc1	?	-30.1%	44.7µM*	11.2%	-3.2%
Cc1ccc(C)c(CN2C(=O)c3ccccc3S(=O)c3ccc(C(=O)N(C)Cc4ccccc4)cc32)c1 (configuration not stated)	·	-31.5%	·	·	·
CCOC(=O)CC(=O)CSc1nc(-c2cccnc2)ccc1C#N	7.1%	31.6µM*	6.0%	15.5%	24.5%
Cc1ccc(NS(=O)(=O)c2cccc3cccnc23)c(Cl)c1	11.7%	-8.9%	28.2µM*	9.4%	8.6%
c1cnc(N2CCN(c3ncc4c(n3)CCNC4)CC2)nc1	·	-16.1%	·	·	·
COc1cc(/C=C/C(O)=C/C(=O)/C=C/c2ccc(O)cc2)ccc1O	-28.8%	28.2µM*	5.7%	-5.5%	0.4%
COc1ccc(/C=C2/C(=O)N(CC3CCCO3)C(=S)N2C)c(OC)c1 (configuration not stated)	50.1µM*	56.1%	451.3%	-284.7%	i
NC(=O)c1cc(S(=O)(=O)NCC2CCC(C(=O)Nc3ccc(Cl)cc3)CC2)cs1 (configuration not stated)	·	-19.8%	·	·	·
CCOC(=O)CC(=O)CSc1nc2ccc(C)cc2cc1C#N	10.2%	28.2µM*	35.7%	?	100µM*
C[C@]1(C2CCCC2)Cc2cc(OCC(=O)O)c(Cl)c(Cl)c2C1=O	-5.9%	-19.3%	-22.5%	-21.2%	1.7%
CC(C)(C)N1C(=O)Cc2c1nc(N)c1c(N)nc(N3CCCCC3CO)c(C#N)c21 (configuration not stated)	56.2µM*	?	-8.0%	-1.0%	4.1%
CCN(CC)S(=O)(=O)c1ccc2c(c1)N(CC(=O)N1CCN(c3cccc(C)c3C)CC1)C(=O)CO2	·	-12.1%	·	·	·
CC(=O)Nc1cccc(C(=O)/C=C/c2ccc(F)cc2)c1	79.4µM*	-3.4%	-7.2%	-3.0%	9.1%
SMILES	EPAC1 antag	USP1 inh	EPAC2 antag	EPAC1 agonist	EPAC2 agonist
COc1cc(Nc2nc3c(S(=O)(=O)c4cccc(Cl)c4)nnn3c3ccsc23)cc(OC)c1	·	-23.8%	·	·	·
CCCCn1c(NC(=O)CC)c(C#N)c2nc3ccccc3nc21	-7.4%	-20.0%	3.1%	-11.7%	2.9%
COc1ccc2nc(N3CCCC3)c(C#N)cc2c1	32.0%	28.2µM*	32.4%	?	?
CCOc1ccc(Oc2ccccc2NC(=O)CN2C(=O)NC3(CCCC3)C2=O)cc1	-19.9%	-2.1%	-3.6%	28.2µM*	-5.0%
CCOC(=O)CN1C(=O)S/C(=C/c2ccc(N3CCCCC3)o2)C1=O	16.8%	?	38.4%	7.8%	22.4%
CCCCCCc1cc2cc(-c3nnc(-c4ccccc4O)o3)c(=O)oc2cc1O	39.2%	8.91µM*	70.7%	?	?
O=c1[nH]c(Nc2ccccc2Cl)cc2ccccc12	6.9%	14.1µM*	6.7%	-1.9%	2.3%
CCOC(=O)/C(=C/C=C1\Sc2cc(OCC)c(OCC)cc2N1CC)C(C)=O	34.3%	22.4µM*	17.9%	?	?
CCN(CC)C(=O)c1sc2nc(-c3cccs3)cc(-c3ccc(Cl)cc3)c2c1N	17.0%	28.2µM*	54.9%	?	-11.3%
CN(C)c1ccc(/C=C/C(=O)c2cccc(Br)c2)cc1	68.0%	i	56.2%	100µM*	100µM*
COC1=CC(=O)C=C(OC)C1=O	-28.5%	-7.4%	-7.5%	-0.1%	2.4%
O=C(Nc1ccc(F)c(Cl)c1)C1Cc2c(-c3ccco3)ccnc2O1 (configuration not stated)	-6.5%	·	0.5%	-27.5%	-5.1%
Cc1ccc(C(=O)O)cc1Nc1nc2ccccc2n2nnnc12	·	-24.5%	·	·	·
CCCc1[nH]c2ccc(C#N)cc2c1CCC	-27.0%	-28.1%	28.2µM*	-23.2%	-1.3%
CCCCCCCCCCCCN1[C@@H](CC(=O)O)c2cc(C(F)(F)F)ccc2S1(=O)=O	79.4µM*	?	?	-39.4%	-12.5%
O=C(Nc1sc2c(c1C(=O)O)CCCC2)c1ccc(Cl)cc1	28.2µM*	-20.7%	-13.7%	-10.0%	-1.9%
C#Cc1ccc([C@@H]2C=C(C(=O)Nc3ccccc3)O[C@H](OCC)[C@H]2CCCO)cc1	-23.2%	-18.9%	?	-1.1%	3.5%
Cc1cc(C)c(NC(=O)C(=O)NCC(c2cccnc2)N2CCN(Cc3ccccc3)CC2)c(C)c1 (configuration not stated)	·	21.5%	·	·	·
CC1CC1c1ccc(/C=C(\C#N)C(=O)Nc2ccccc2Cl)o1 (configuration not stated)	-13.9%	?	4.7%	100µM*	4.0%
OCCN(CCO)c1nc(N2CCCCC2)c2nc(N(CCO)CCO)nc(N3CCCCC3)c2n1	189.8%	28.2µM*	185.1%	100µM*	112µM*
Cc1cccc(C)c1NC(=O)C1c2ccccc2OCC(=O)N1CCCN1CCOCC1 (configuration not stated)	7.5%	·	14.1%	-12.4%	4.7%
Cc1ccc2nc(CSc3nnc(NC(=O)COc4ccccc4)s3)cc(=O)n2c1	·	-10.4%	·	·	·
O=C(NC1(O)C(=O)c2ccccc2C1=O)c1ccccc1	?	17.8µM*	?	-4.1%	11.7%

High-throughput results (PubChem)
